# D3 ag: D3 dopamine receptor (human) agonism. D3R DiscoveRx beta-arrestin cells, luminescence, 90 min. P35462. hit rate 0.58% among 410,000. max activation, %; in the data active = max activation above about 30%; note: 0% is about no effect
#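 Agonist mode: compounds and dopamine controls were applied to plated cells for 90 min at 37 degrees C after an overnight attachment at 1500 cells/well. Luminescent read-out followed 30 - 60 minutes at room temperature with DiscoveRx detection reagent.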
# D1 agonist: human D1 receptor agonism; P21728; HEK293 T-REx D1 cells, calcium flux, agonist mode; activation, % at 2 µM; hit rate 1% among 360,000; in the data active = activation above about 30%; note: 0% is about no effect
# Target sequence (P21728 whole entry, looked up): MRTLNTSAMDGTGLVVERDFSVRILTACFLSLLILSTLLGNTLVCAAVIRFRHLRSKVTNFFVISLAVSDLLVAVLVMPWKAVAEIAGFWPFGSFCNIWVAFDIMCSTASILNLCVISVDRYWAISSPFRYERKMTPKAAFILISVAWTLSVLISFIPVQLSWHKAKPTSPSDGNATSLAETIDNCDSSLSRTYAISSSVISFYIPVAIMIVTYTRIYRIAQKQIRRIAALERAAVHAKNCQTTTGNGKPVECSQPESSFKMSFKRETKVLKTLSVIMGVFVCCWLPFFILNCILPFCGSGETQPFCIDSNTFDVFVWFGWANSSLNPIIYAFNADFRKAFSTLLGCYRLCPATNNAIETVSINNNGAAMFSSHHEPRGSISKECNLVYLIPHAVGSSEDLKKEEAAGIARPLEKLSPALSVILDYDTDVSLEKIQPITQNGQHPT
#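 Inducible HEK293 T-REx D1 cells, force-coupled to calcium signalling, were plated at 4000 cells/well with tetracycline and held overnight at 30 C. After no-wash calcium dye loading, compound-evoked calcium rise over 180 s flagged agonists.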
# D1 antag: antagonists of human D1 dopamine receptor | activity change, negative = inhibition, % at 10 µM | HEK293 TREx D1 cells, calcium flux, dopamine EC80; hits give low values | P21728 | hit rate 3.2% among 360,000; in the data active = activity change below about -30%; note: % is set by controls: 0 for no effect and ±100 for the full control effect
#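 Tetracycline-induced HEK293 T-REx cells with force-coupled D1 receptor were loaded with a no-wash calcium dye. Compound was added after a 10 s baseline and read kinetically for 180 s; EC80 dopamine was then added and calcium flux followed another 180 s.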
# D1 potentiator: enhances dopamine response at the human D1 receptor. P21728. HEK293 TREx D1 cells, calcium flux, dopamine EC20 potentiation. potentiation, % at 10 µM. hit rate 0.036% among 360,000; in the data active = potentiation above about 30%; note: 0% is about no effect
# D3 antag: blocks the human D3 dopamine receptor | P35462 | D3R cells, DiscoveRx beta-arrestin luminescence, antagonist mode; hits give low values | max response, negative = inhibition, % | hit rate 2.5% among 360,000; in the data active = max response below about -50%; inconclusive = no clear call, values can overlap the other calls; note: % is set by controls: 0 for no effect and ±100 for the full control effect
#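 Cells expressing the human receptor were seeded at 1500 cells/well, incubated overnight at 37 degrees C in 5% CO2, then exposed to library compounds with dopamine controls for 90 minutes at 37 degrees C before luminescent detection.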
# Starred values were filed as active, the others as inactive; ? = inconclusive; · = no result shown. Compounds with a hit are over-represented: about 6.1% of the library has one in this group of screens.
SMILES,D3 ag,D1 agonist,D1 antag,D1 potentiator,D3 antag
COC(=O)CCCC(=O)Nc1ccc(Br)cc1,1,3,-1,5,6
C=CCOc1ccccc1CN1CCC(n2nccc2NC(=O)c2ccccc2)CC1,-14,-1,10,-8,-8
Cc1c(C(=O)Nc2ccc(-n3c(C)nc4ccccc4c3=O)cc2)cccc1[N+](=O)[O-],8,-1,·,-2,·
CC(C)(c1ccccc1)c1ccc(OCC(O)CN2CCCC2)cc1 (stereo not given),-9,25,-24,-7,7
CCC(CC)C(=O)Nc1cccc(/C(C)=N/NC(=O)c2c(Br)cnn2C)c1,0,2,-20,4,-51*
O=C(NC(=S)NCc1nc2ccccc2[nH]1)c1ccccc1F,-13,2,-24,-4,-63*
COc1ccccc1CN1CCC(CNC(=O)c2cnn(-c3ccc(Cl)cc3)c2C2CCN(C(=O)OC(C)(C)C)CC2)CC1,-13,31*,-1,-6,·
CCN1CCN(C(=O)CS(=O)(=O)Cc2nc(-c3ccc(C)cc3)oc2C)CC1,2,2,-31*,-7,3
Cc1cccc(NC(=S)N/N=C2/CCCCc3ccccc32)c1,-23,2,-1,-3,-89*
COc1ccccc1CN1CCC(CNS(=O)(=O)c2cc(-c3cc(C)no3)ccc2C)CC1,-3,40*,-10,-7,-17
CCN(CCNCC(O)COc1ccccc1C(C)C)c1cccc(C)c1 (stereo not given),-7,56*,-27,14,-16
Cc1cc(Nc2ccc(F)cc2)n2c(nc3ccccc32)c1C#N,10,17,-1,2,·
CCc1ccccc1NC(=O)Cn1c(=O)n(Cc2ccco2)c(=O)c2sc3ccccc3c21,-6,2,1,-2,·
COCc1nc2ccccc2n1Cc1cccc(C)c1,4,6,-22,1,0
COc1ccc(N2CCN(C(=O)Cn3nnc(-c4cccs4)n3)CC2)cc1,14,-2,6,2,-103*
CCCOc1ccc(C(=O)CCNc2ccc(C)c(Cl)c2)cc1,-12,3,-7,-3,-84*
COc1ccccc1S(=O)(=O)Cc1ccc(C(=O)NCCCN2CCN(c3ccc(F)cc3)CC2)o1,-6,1,-62*,-23,-77*
Cc1[nH]oc(=O)c1N=Nc1ccc2[nH]c(=O)[nH]c2c1,7,·,·,·,-66*
COc1cc(CCC(C)NCc2ccccc2)ccc1O (stereo not given),32*,5,-1,-3,-17
COC(=O)Cn1c(CCS(=O)(=O)c2ccc(Cl)cc2)nc2ccccc21,-6,-1,6,2,-5
O=[N+]([O-])c1cccc(C2CC(c3ccccc3)=NN2c2ccccc2)c1 (stereo not given),-8,5,-1,-3,?
COc1cnc(-c2ccccn2)nc1Oc1ccccc1,-8,1,8,6,-1
O=C(CSc1nnc(-c2ccccn2)n1Cc1ccco1)c1ccc(-c2ccccc2)cc1,2,2,-90*,-6,8
C[C@H]1O[C@H](O[C@H]2[C@H](O)[C@@H](O)[C@@H](O[C@H]3[C@H](O)[C@@H](O)[C@H](O)O[C@@H]3CO)O[C@@H]2CO)[C@H](O)[C@@H](O)[C@@H]1N[C@H]1C=C(CO)[C@@H](O)[C@H](O)[C@H]1O,0,·,·,·,·
CCC1(c2ccccc2)NC(=O)N(CC(=O)N2CCc3ccccc32)C1=O (stereo not given),-9,·,·,·,11
SMILES,D3 ag,D1 agonist,D1 antag,D1 potentiator,D3 antag
NC(=O)C1=C(N=C2CCCCC2)CCCC1,2,·,·,·,3
C#CCOCCOCCOCCNc1nc(N2CCN(C(=O)CCCCCCCCCCNC(=O)Cn3cc(C[C@@H](C)O)nn3)CC2)nc(N2CCN(C(=O)CCCCCCCCCCNC(=O)[C@H](CCCN=C(N)N)n3cc(C[C@@H](C)CC)nn3)CC2)n1,4,2,6,-1,43
COc1ccc(NC(=O)c2cc3c(-c4ccccc4F)nn(C)c3s2)c(OC)c1,41*,1,11,1,·
O=C(CNC(=S)N(CCCN1CCOCC1)Cc1cccs1)NCc1ccc(Cl)cc1,-1,1,-6,3,-21
NCCCNCCCCNC(=O)C(O)NC(=O)CCCCCCN=C(N)N (stereo not given),-2,·,·,·,·
CC(=O)Nc1ccc(S(=O)(=O)NC2CCCCCC2)cc1,-10,5,-7,-3,-3
Nc1nc(-c2ccccc2)nn1C(=O)c1ccco1,3,3,-34*,-6,7
CCOC(=O)CC(=O)CSc1nc2c(sc(=S)n2-c2ccc(OCC)cc2)c(=O)[nH]1,2,1,14,-5,4
